This passage reports outcome and AC50 results from PubChem BioAssay (EPA / NIEHS).

Active and inactive are the calls of the source. Rule for the calls: active = hit-call score of the fitted dose curve at least 0.9, where 1 is the maximum; inactive = score below 0.9.

The nature of assay [1]: ATG_CRE_CIS: Attagene CIS-FACTORIAL HepG2 Assay for human cAMP Responsive Element (CRE) binding protein 3 (AID 2282926). The conditions noted are these: HepG2 CRE cis-reporter, Attagene multiplexed mRNA; actives raise or lower the signal. A digest of the protocol: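 Assay format: transient reporter transfection of HepG2, 24 h treatment, total RNA isolation with DNase I step. Reporter abundance read by fluorescence after PCR and capillary separation; DMSO-normalised gain or loss fitting.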

For assay [2], the target named is CCAAT/enhancer-binding protein beta (Homo sapiens) (UniProt P17676). The assay is described as follows: ATG_C_EBP_CIS: Attagene CIS-FACTORIAL HepG2 Assay for human CCAAT/Enhancer Binding Protein (C/EBP) beta (AID 2282927). The conditions noted are these: HepG2 Attagene cis-factorial transcription factor reporter; actives raise or lower the signal. The essentials:
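Endogenous C/EBPb-driven reporter transcripts measured in transfected human HepG2 cells at 24 h via RT-PCR and capillary electrophoresis of labelled fragments. Activity fitted in both directions relative to DMSO baseline.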

A short description of assay [3]: ATG_CMV_CIS: Attagene CIS-FACTORIAL HepG2 Assay for human CMV (Internal Marker) (AID 2282928).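 Note: endpoint acts as a background internal control marker rather than a target.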 The conditions noted are these: HepG2 CMV promoter reporter, transcription factor profiling; actives raise or lower the signal. A digest of the protocol:
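24 h chemical treatment, HepG2 with transient multi-reporter transfection; RNA → oligo(dT) RT → PCR → 6-FAM extension → HpaI digest → CE fluorescence. Bidirectional fit, DMSO negative control.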

Assay [4] can be described thus: ATG_DR4_LXR_CIS: Attagene CIS-FACTORIAL HepG2 Assay for human Liver X Receptor (LXR), DR4 submotif (AID 2282929). As to conditions: HepG2 Attagene DR4 cis-reporter, mRNA transcription; actives raise or lower the signal. The essentials: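 HepG2 cells transiently transfected with cis-promoter-driven multiplexed reporter units (DR4 element) were dosed for 24 h. Reporter mRNA was quantified by RT-PCR, fluorescent primer extension, HpaI digestion and capillary electrophoresis; bidirectional fitting versus DMSO baseline.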

The target in assay [5] is Aryl hydrocarbon receptor (Homo sapiens) (UniProt P35869). Nature of the assay: ATG_Ahr_CIS: Attagene CIS-FACTORIAL HepG2 Assay for human Aryl Hydrocarbon Receptor (Ahr) (AID 2282930). The conditions noted are these: HepG2 AhR cis-factorial reporter transcription; actives raise or lower the signal. The essentials: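 Reporter mRNA levels, quantified by RT-PCR and fluorescent capillary electrophoresis, reflect endogenous AhR transcriptional activity in HepG2 cells carrying transfected cis-promoter reporter constructs. Readout at 24 h post-dose; gain or loss fitted against DMSO baseline.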
Chain of Aryl hydrocarbon receptor (Homo sapiens) (P35869 whole entry, looked up): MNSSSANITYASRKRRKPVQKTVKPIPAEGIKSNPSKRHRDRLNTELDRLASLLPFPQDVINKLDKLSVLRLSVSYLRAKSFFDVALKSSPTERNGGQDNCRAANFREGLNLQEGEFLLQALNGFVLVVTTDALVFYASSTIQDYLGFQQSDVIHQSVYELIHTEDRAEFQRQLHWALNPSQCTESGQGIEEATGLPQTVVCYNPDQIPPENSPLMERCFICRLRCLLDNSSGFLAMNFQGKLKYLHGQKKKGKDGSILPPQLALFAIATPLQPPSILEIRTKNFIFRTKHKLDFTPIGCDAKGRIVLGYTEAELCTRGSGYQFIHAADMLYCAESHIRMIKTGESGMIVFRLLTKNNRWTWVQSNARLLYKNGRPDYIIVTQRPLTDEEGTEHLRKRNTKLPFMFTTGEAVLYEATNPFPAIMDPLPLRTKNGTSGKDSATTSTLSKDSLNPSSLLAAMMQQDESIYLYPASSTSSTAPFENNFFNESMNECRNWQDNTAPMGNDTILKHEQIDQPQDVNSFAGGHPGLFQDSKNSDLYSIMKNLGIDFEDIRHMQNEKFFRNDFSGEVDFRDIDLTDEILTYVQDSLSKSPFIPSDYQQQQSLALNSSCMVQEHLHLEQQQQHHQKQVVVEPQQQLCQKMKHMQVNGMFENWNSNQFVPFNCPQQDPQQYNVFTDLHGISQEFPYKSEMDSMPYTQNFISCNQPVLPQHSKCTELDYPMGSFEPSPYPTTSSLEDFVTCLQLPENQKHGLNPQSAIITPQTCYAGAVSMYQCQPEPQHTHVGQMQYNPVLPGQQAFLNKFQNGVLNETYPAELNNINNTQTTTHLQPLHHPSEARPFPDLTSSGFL

Assay [6] is described as follows: ATG_AP_1_CIS: Attagene CIS-FACTORIAL HepG2 Assay for human Activator Protein 1 (AP-1) (AID 2282931). As to conditions: HepG2 Attagene cis-factorial AP-1 reporter mRNA; actives raise or lower the signal. A digest of the protocol: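 HepG2 cells transiently transfected with cis-element-driven multiplex reporter units; 24 h compound exposure. Reporter mRNA quantified by RT-PCR, FAM-labelled fragments resolved by capillary electrophoresis; bidirectional fit versus DMSO baseline.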

The nature of assay [7]: ATG_BRE_CIS: Attagene CIS-FACTORIAL HepG2 Assay for human Bone Morphogenetic Protein (BMP) Response Element (BRE) (AID 2282933). As to conditions: HepG2 BMP response element reporter, Attagene transcription factor profiling; actives raise or lower the signal. The essentials: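 Read-out: reporter mRNA induction quantified by RT-PCR and capillary electrophoresis after 24 h chemical exposure of transfected HepG2 cells. Endogenous factor activity on the BMP response element; gain or loss fitted against DMSO baseline.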

In assay [8] the target is Retinoic acid receptor alpha (Homo sapiens) (UniProt P10276). The assay is described as follows: ATG_DR5_RAR_CIS: Attagene CIS-FACTORIAL HepG2 Assay for human Retinoic Acid Receptor Alpha (RARE), DR5 submotif (AID 2282934).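 For AC50: reporter responds to endogenous RAR alpha beta and gamma in HepG2 not RARA alone.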 As to conditions: HepG2 Attagene cis-factorial RARE DR5 reporter, mRNA; actives raise or lower the signal. The essentials: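 Reporter transcripts from a DR5-regulated unit, measured via RT-PCR plus capillary electrophoresis, reflect endogenous RAR activity in transiently transfected human HepG2 liver cells. Exposure lasted 24 h; gain or loss of signal scored against DMSO.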
Chain of Retinoic acid receptor alpha (Homo sapiens) (P10276 whole entry, looked up): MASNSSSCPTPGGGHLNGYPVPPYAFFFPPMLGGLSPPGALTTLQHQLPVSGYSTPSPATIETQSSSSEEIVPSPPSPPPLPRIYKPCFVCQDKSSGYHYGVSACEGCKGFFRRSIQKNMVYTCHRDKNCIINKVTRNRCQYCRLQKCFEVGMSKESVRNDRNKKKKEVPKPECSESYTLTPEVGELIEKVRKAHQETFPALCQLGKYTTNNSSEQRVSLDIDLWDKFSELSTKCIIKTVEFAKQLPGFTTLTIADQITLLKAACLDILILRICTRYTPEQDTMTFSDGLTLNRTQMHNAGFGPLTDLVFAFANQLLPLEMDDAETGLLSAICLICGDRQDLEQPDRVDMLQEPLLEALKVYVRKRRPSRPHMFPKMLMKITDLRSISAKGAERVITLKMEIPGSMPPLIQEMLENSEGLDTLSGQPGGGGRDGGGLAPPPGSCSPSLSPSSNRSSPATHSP

Assay [9] deals with Transcription factor E2F1 (Homo sapiens) (UniProt Q01094). The assay is described as follows: ATG_E2F_CIS: Attagene CIS-FACTORIAL HepG2 Assay for human E2F Transcription Factor 1 (AID 2282935). As to conditions: HepG2 Attagene cis-reporter, E2F reporter RNA transcripts; actives raise or lower the signal. The essentials:
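Fluorescent RT-PCR products, digested with HpaI for 2 h at 37 C, are separated by capillary electrophoresis. Source RNA comes from transfected HepG2 cultures treated for 24 h.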

The nature of assay [10]: ATG_E_Box_CIS: Attagene CIS-FACTORIAL HepG2 Assay for human Enhancer Box (E-box) (AID 2282936). The conditions noted are these: HepG2 E-box cis-reporter transcription, actives raise or lower the signal. The essentials: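 Fluorescent reporter fragments separated by capillary electrophoresis gave the signal; mRNA came from HepG2 cells transfected with cis-element reporters and treated 24 h. Curves fitted bidirectionally relative to DMSO controls.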

The nature of assay [11]: ATG_M_61_CIS: Attagene CIS-FACTORIAL HepG2 Assay for M61 Transcription Factor (Internal Marker) (AID 2282937). The conditions noted are these: HepG2 Attagene CIS-FACTORIAL M61 internal marker reporter; actives raise or lower the signal. A digest of the protocol:
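HepG2 cells transiently transfected with cis-element-driven multiple reporter transcription units, dosed for 24 h. Reporter mRNA measured by RT-PCR, 6-FAM primer-extension labelling, HpaI digestion and capillary electrophoresis; bidirectional fit versus DMSO baseline.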

Assay [12] in a line: ATG_M_19_CIS: Attagene CIS-FACTORIAL HepG2 Assay for M19 Transcription Factor (Internal Marker) (AID 2282939). The conditions noted are these: HepG2 Attagene CIS-FACTORIAL M19 internal marker reporter; actives raise or lower the signal. The essentials:
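Readout: fluorescent reporter-transcript fragments by capillary electrophoresis after RT-PCR. Human HepG2 liver cells carried transfected MRTU constructs reporting endogenous transcription-factor activity; exposure 24 h. Gain or loss of signal fitted relative to DMSO.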

A short description of assay [13]: ATG_ERE_CIS: Attagene CIS-FACTORIAL HepG2 Assay for Estrogen Response Element (ERE) (AID 2282940). The conditions noted are these: HepG2 ERE cis-reporter, Attagene RNA transcript; actives raise or lower the signal. The essentials:
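Readout: reporter mRNA induction by RT-PCR, FAM-labelled primer extension, HpaI digestion and capillary electrophoresis, 24 h after dosing transfected HepG2 cells. Endogenous transcription factors act on cis-element-regulated reporters. Gain or loss fitted against DMSO.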

Assay [14] deals with Hepatocyte nuclear factor 3-beta (Homo sapiens) (UniProt Q9Y261). Nature of the assay: ATG_FoxA2_CIS: Attagene CIS-FACTORIAL HepG2 Assay for human Forkhead box A2 (FOXA2) (AID 2282942). The conditions noted are these: HepG2 cis-reporter transcription factor activity, 24 h; actives raise or lower the signal. The essentials:
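HepG2 cells transiently transfected with multiple cis-regulated reporter transcription units, dosed for 24 h. Reporter mRNA measured by RT-PCR, 6-FAM labelling, HpaI digestion and capillary electrophoresis; bidirectional fitting against DMSO baseline.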

Assay [15] can be described thus: ATG_FoxO_CIS: Attagene CIS-FACTORIAL HepG2 Assay for human Forkhead box O (FoxO) (AID 2282943). As to conditions: HepG2 Attagene cis-reporter, FoxO element, mRNA; actives raise or lower the signal. A digest of the protocol:
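Endogenous transcription factor activity read from multiplexed cis-promoter reporter transcripts in transiently transfected HepG2, 24 h after dosing. Reporter RNA measured via RT-PCR plus capillary electrophoresis of FAM-labeled products; gain or loss relative to DMSO.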

Assay [16] in a line: ATG_GATA_CIS: Attagene CIS-FACTORIAL HepG2 Assay for human GATA Binding Protein (AID 2282944). As to conditions: HepG2 GATA cis-element reporter, Attagene multiplex mRNA; actives raise or lower the signal. A digest of the protocol:
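Read-out: fluorescent reporter mRNA fragments resolved by capillary electrophoresis after RT-PCR. Human liver HepG2 cells carried transiently transfected cis-regulated reporter constructs; chemicals incubated 24 h; gain or loss of signal fitted relative to DMSO.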

Assay [17] is described as follows: ATG_GLI_CIS: Attagene CIS-FACTORIAL HepG2 Assay for human Zinc Finger Protein GLI1 (AID 2282945). The conditions noted are these: HepG2, Attagene cis-factorial reporter mRNA, GLI element; actives raise or lower the signal. A digest of the protocol: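 Bidirectional curve fits relative to DMSO, using reporter mRNA levels from RT-PCR plus capillary electrophoresis. Cells were HepG2 transiently carrying cis-regulated reporter constructs, harvested 24 h after dosing.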

Assay [18] in a line: ATG_EGR_CIS: Attagene CIS-FACTORIAL HepG2 Assay for human Early Growth Response 1 (EGR1) (AID 2282938). As to conditions: HepG2 Attagene CIS-FACTORIAL EGR reporter mRNA; actives raise or lower the signal. A digest of the protocol:
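HepG2 cells transiently transfected with cis-promoter-driven multiplexed reporter transcription units; reporter mRNA measured 24 h after compound dosing by RT-PCR, 6-FAM primer extension, HpaI digestion and capillary electrophoresis. Bidirectional fit versus DMSO baseline.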

The nature of assay [19]: ATG_Ets_CIS: Attagene CIS-FACTORIAL HepG2 Assay for human Erythroblast Transformation Specific (ETS) (AID 2282941). The conditions noted are these: HepG2 ETS cis-reporter transcription, actives raise or lower the signal. The essentials:
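Cis-regulated reporter mRNA induction in HepG2 (transient transfection), 24 h exposure, RT-PCR plus capillary electrophoresis detection; DMSO serves as negative control and baseline.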

Assay [20] is described as follows: ATG_AP_2_CIS: Attagene CIS-FACTORIAL HepG2 Assay for human Activator Protein 2 (AP-2) (AID 2282932). The conditions noted are these: HepG2 AP-2 cis-reporter, Attagene transcription factor profiling; actives raise or lower the signal. The essentials:
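Transiently transfected HepG2 cells are exposed to chemical for 24 h. Reporter transcripts are then measured as fluorescence following RT-PCR and capillary separation, and gain- or loss-of-signal is fitted relative to DMSO.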

Chain of CCAAT/enhancer-binding protein beta (Homo sapiens) (P17676 whole entry, looked up, the tested form may be a part): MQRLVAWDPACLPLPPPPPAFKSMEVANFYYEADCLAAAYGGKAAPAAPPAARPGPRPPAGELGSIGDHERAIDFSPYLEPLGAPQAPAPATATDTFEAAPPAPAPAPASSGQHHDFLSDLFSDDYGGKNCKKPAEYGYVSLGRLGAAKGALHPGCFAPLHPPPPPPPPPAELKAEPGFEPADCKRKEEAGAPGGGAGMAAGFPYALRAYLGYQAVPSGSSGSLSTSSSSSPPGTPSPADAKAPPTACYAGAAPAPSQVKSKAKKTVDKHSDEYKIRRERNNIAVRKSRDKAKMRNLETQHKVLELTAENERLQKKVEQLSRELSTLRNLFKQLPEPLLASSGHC
Chain of Transcription factor E2F1 (Homo sapiens) (Q01094 whole entry, looked up): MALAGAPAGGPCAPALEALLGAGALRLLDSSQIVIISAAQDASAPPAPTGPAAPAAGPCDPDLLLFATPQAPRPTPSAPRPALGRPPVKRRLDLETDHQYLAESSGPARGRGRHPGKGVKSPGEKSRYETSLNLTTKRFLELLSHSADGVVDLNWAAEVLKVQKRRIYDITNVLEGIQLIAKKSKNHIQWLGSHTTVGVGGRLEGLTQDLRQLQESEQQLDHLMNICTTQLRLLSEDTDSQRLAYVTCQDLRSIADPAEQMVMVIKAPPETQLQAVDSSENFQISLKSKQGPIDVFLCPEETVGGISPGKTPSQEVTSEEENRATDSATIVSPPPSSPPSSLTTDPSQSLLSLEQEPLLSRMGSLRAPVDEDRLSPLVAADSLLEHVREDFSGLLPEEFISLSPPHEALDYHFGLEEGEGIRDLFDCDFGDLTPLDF
Chain of Hepatocyte nuclear factor 3-beta (Homo sapiens) (Q9Y261 whole entry, looked up): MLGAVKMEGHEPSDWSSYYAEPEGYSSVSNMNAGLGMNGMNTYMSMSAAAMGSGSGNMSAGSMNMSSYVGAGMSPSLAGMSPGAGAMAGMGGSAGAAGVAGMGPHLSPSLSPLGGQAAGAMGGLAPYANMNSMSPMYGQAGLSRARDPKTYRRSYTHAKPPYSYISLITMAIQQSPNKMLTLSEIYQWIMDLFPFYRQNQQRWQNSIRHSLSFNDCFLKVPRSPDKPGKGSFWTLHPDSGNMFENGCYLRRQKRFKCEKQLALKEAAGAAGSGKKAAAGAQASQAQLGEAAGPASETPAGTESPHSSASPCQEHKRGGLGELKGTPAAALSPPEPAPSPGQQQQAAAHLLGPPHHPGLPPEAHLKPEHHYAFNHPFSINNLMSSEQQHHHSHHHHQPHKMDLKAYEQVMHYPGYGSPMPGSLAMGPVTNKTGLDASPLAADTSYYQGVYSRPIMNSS

For `NC(=O)OCC(COC(N)=O)c1ccccc1`, the result in assay [1], in assay [2], in [3], in [4], in assay [5] and in assay [6] was inactive. The compound was called inactive in assay [7], in assay [8], in assay [9], in assay [10], in [11] and in assay [12]. Besides, the compound was classed as inactive in assay [13], in assay [14], in assay [15], in [16] and in assay [17].
With `CC(=O)c1ccc[nH]1`, the compound was classed as inactive in assay [1], in [2], in assay [3], in assay [4], in [5] and in [6]. The compound was classed as inactive in assay [7], in [8], in [9], in [10], in assay [11] and in assay [18]. The compound was called inactive in assay [12], in [13], in [19], in assay [14], in [15] and in [16]. Further, in assay [17], the result was inactive.
With `C=C(C)C(=O)OCCO`, the result in assay [1], in assay [2], in assay [3], in [4], in assay [5] and in assay [6] was inactive. Further, the compound was classed as inactive in [7], in [9], in assay [10], in assay [11], in assay [18] and in assay [12]. For the same compound, the result in [13], in [19], in [14], in assay [15], in assay [16] and in [17] was inactive.
Regarding `CC(C)=CCC/C(C)=C\C#N`, the compound was classed as inactive in assay [1], in assay [2], in assay [3], in assay [4], in [5] and in assay [6]. In addition, the compound was called inactive in assay [7], in [8], in assay [9], in assay [10], in assay [11] and in assay [12]. In addition, the compound was called inactive in [13], in assay [19], in [14], in [15] and in assay [17].
With `Cc1cnc(NC(=O)C2=C(O)c3ccccc3S(=O)(=O)N2C)s1`, the call in assay [1], in assay [2], in assay [3], in assay [4], in [6] and in assay [8] was inactive. Further, the call in assay [9], in assay [10], in assay [11], in [18], in [12] and in [13] was inactive. Further, the outcome in [19], in [14], in assay [15], in [16] and in assay [17] was inactive. In addition, the AC50 in assay [5] is 100 µM (active).
Consider `CC(C)(C)C(=O)CCc1ccc(Cl)cc1`, for which the result in [1], in assay [2], in assay [3], in assay [4], in [5] and in assay [6] was inactive. The compound was called inactive in assay [7], in assay [8], in [9], in assay [10], in assay [11] and in assay [18]. In addition, the result in [12], in [19], in assay [14], in [16] and in [17] was inactive. Further, in assay [13], the AC50 is 30.2 µM (active).
Regarding `C=CC(=O)OCCOC1C2CCC1C1CC=CC12` (configuration not stated), the compound was called inactive in assay [1], in [2], in assay [3], in assay [4], in [6] and in [20]. Also, the compound was called inactive in assay [7], in [8], in assay [9], in assay [10], in assay [11] and in [18]. Further, the outcome in assay [12], in assay [13], in assay [19], in assay [14], in assay [15] and in assay [17] was inactive.
Regarding `CCCCCCCCCCc1ccccc1`, the compound was classed as inactive in [1], in assay [2], in assay [3], in assay [4], in assay [6] and in assay [20]. The compound was called inactive in assay [7], in assay [9], in assay [10], in assay [11], in [12] and in assay [13]. Further, the outcome in assay [19], in assay [14], in assay [15] and in [17] was inactive. The AC50 in [8] is 84.7 µM (active).

One may read the AC50 as the concentration at which the activity in the assay is half-maximal.
